The list is not random: actives were taken first. Their share in the collection is about 1.6%.
KCNQ2 pot: KCNQ2 (rat) channel potentiation; CHO-K1 KCNQ2, FluxOR thallium flux fluorescence; active compounds read high; B-score at 10 µM; 310,000 tested, 0.54% active;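 active = fluorescence ratio B-score at least 3 SD of library B-scores, with initial fluorescence B-score within 3 of them, cut at about 5.3 in these data; same plate scores as AID 2156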;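 note: B-score of peak minus minimum over baseline fluorescence ratio after K+ and Tl+ stimulus; positive B-score means potentiation of KCNQ2 with more thallium influx and brighter signal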
Target sequence (O88943 whole entry, looked up): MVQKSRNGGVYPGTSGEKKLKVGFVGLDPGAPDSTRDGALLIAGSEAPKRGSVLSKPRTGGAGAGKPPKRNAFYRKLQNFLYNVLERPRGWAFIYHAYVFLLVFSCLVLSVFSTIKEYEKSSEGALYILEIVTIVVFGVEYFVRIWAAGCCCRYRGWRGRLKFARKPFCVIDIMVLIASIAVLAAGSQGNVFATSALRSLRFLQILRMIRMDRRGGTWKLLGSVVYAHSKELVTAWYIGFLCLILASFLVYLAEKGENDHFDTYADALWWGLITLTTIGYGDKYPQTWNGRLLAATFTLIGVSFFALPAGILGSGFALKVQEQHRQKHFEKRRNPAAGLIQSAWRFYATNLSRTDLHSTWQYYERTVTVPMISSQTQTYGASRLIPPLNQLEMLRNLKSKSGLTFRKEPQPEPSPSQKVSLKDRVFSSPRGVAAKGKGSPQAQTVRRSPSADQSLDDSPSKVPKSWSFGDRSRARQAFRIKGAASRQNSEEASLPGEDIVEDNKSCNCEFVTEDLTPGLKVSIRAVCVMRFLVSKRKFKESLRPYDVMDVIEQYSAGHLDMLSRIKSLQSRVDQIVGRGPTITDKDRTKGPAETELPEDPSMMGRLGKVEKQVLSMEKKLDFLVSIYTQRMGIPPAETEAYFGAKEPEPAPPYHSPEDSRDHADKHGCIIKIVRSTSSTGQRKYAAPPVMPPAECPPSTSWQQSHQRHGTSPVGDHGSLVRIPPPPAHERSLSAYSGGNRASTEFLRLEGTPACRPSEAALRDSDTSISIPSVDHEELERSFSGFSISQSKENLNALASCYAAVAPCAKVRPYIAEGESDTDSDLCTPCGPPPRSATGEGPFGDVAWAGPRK
KCNQ2 inh: KCNQ2 (rat) channel inhibition. CHO-K1 KCNQ2, FluxOR thallium flux, 20 min; active compounds read low. B-score at 10 µM. 310,000 tested, 1.1% active. AID 2156;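 active = fluorescence ratio B-score at most minus 3 library SDs, with starting brightness B-score within 2 library SDs, cut at about -5.5 in these data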
* hit, by the source's call.

What do the screens show for `Cc1ccc(N2CC(C(=O)N3CCC(C(=O)Nc4nnc(C(C)(C)C)s4)CC3)CC2=O)cc1` (stereo unspecified)?
KCNQ2 pot: 1.25; KCNQ2 inh: inactive

What do the screens show for `COc1ccc(-c2nc(CSCC(=O)NCCCN3CCCC3=O)c(C)o2)cc1OC`?
KCNQ2 inh: inactive

What do the screens show for `O=C(/C=C/c1cccs1)N1CCC2(CC1)Oc1ccc(Cl)cc1C(=O)C21CC(c2cccnc2)=NO1` (stereo unspecified)?
KCNQ2 pot: -6.84; KCNQ2 inh: -6.84*

Results for CCOC(=O)c1cnc(SC)nc1Oc1cccc(NS(=O)(=O)c2ccc(C)cc2)c1 ?
KCNQ2 inh: inactive

What do the screens show for `Cc1ccc(N(C)S(=O)(=O)c2cccc(C(=O)NCC(c3cccs3)N3CCOCC3)c2)cc1` (stereo unspecified)?
KCNQ2 pot: -6.82; KCNQ2 inh: -6.82*

What do the screens show for `Cc1nn(-c2ccccc2)c2c1C(c1ccc(Cl)cc1)N(c1ccccc1)C(=O)N2` (stereo unspecified)?
KCNQ2 pot: -7.57; KCNQ2 inh: -7.57*

Results for Cc1cccc(C)c1OCC(O)CN1CCc2ccccc2C1 (stereo unspecified) ?
KCNQ2 inh: inactive

How did O=c1c2c(nc(NCCO)n1CC1CCCCC1)-c1ccccc1CC21CCCC1 do in these assays?
KCNQ2 pot: -8.78; KCNQ2 inh: -8.78*

Results for O=c1cc(-c2cccs2)oc2ccc(Cl)cc12 ?
KCNQ2 pot: 1.25; KCNQ2 inh: inactive

How did CCOC(=O)c1c(S(=O)(=O)N2CCN(c3ccc(C(C)=O)cc3)CC2)c(C)n(C)c1C do in these assays?
KCNQ2 pot: 0.89; KCNQ2 inh: inactive

Results for COc1ccc(NC(=O)N(C2CCCCC2)C(C)c2ccco2)c(OC)c1 (stereo unspecified) ?
KCNQ2 pot: -8.15; KCNQ2 inh: -8.15*

What do the screens show for `O=C(NC(Nc1nc2ccc([N+](=O)[O-])cc2s1)(C(F)(F)F)C(F)(F)F)c1ccccc1Cl`?
KCNQ2 pot: -10; KCNQ2 inh: -10*

Results for O=C(COc1ccccc1Cl)Nc1ccccc1C(=O)N1CCCCC1 ?
KCNQ2 pot: -5.99; KCNQ2 inh: -5.99*

How did C=C(C)c1ccc(C(C)(C)NC(=O)NCc2ccco2)cc1 do in these assays?
KCNQ2 pot: 1.44; KCNQ2 inh: inactive

What do the screens show for `CCOC(=O)C1=C(CS(=O)(=O)c2ccc(F)c(C)c2)NC(=O)NC1c1ccc(O)c(O)c1` (stereo unspecified)?
KCNQ2 inh: inactive

Results for NC(=O)/C(=N\OC(=O)c1ccco1)c1nc(-c2ccc(Br)cc2)cs1 ?
KCNQ2 inh: inactive

How did COc1ccc([N+](=O)[O-])cc1/C=N/NC(=O)CNC(=O)C(c1ccccc1)c1ccccc1 do in these assays?
KCNQ2 pot: -6.06; KCNQ2 inh: -6.06*

How did Cc1ccc(-c2nnc(SCC(=O)Nc3cccc(C(=O)N4CCOCC4)c3)n2C)cc1 do in these assays?
KCNQ2 pot: 0.52; KCNQ2 inh: inactive

Results for COc1ccc(-c2ccc(-c3nnc(-c4cc(OC)ccc4OC)o3)cc2)cc1 ?
KCNQ2 pot: 0.4; KCNQ2 inh: inactive

How did CCCCCCC(=O)N/N=C/c1ccco1 do in these assays?
KCNQ2 pot: 9.98*; KCNQ2 inh: inactive

Results for N#CC(C(=O)NC1CC1)c1nc2ccccc2nc1N1CCCC1 (stereo unspecified) ?
KCNQ2 inh: inactive

What do the screens show for `CCOC(=O)C1=NN(C(=O)c2ccco2)C2(CC2)C1`?
KCNQ2 pot: 0.13; KCNQ2 inh: inactive

How did CCCCCCCC(=O)N/N=C/c1ccc([N+](=O)[O-])o1 do in these assays?
KCNQ2 pot: 8.17*; KCNQ2 inh: inactive

How did Cc1ccc(OCC(=O)NNC(=O)CCc2ccccc2)c(Br)c1 do in these assays?
KCNQ2 inh: inactive

Results for Cc1ccc(NC(=O)c2ccccc2OCC(=O)c2ccccc2)cc1 ?
KCNQ2 inh: inactive

Results for COc1ccc(-c2[nH]ncc2CNC(C)CCn2cccn2)cc1F (stereo unspecified) ?
KCNQ2 pot: 1.81; KCNQ2 inh: inactive

What do the screens show for `CCC1(CC)C(=O)C2=C3C1[C@H](C(=O)OC)C=C(C(=O)OC)C[C@H]3n1c(=O)n(C)c(=O)n1[C@H]2C` (stereo partly specified)?
KCNQ2 pot: 0.19; KCNQ2 inh: inactive

Results for O=C(CN1CCCc2ccccc21)NCc1ccc2c(c1)OCO2 ?
KCNQ2 inh: inactive

What do the screens show for `CC(Sc1ccc(Cl)cc1)C(=O)Nc1ccc2c(c1)OCO2` (stereo unspecified)?
KCNQ2 pot: 0.31; KCNQ2 inh: inactive

How did COc1ccc(/C=C/C(=O)N(CC(C)C)CC(C)C)cc1Br do in these assays?
KCNQ2 pot: -5.91; KCNQ2 inh: -5.91*

How did COc1cc(OC)c(C2=NOC(C(=O)N3CCCc4ccccc43)C2)cc1Cl (stereo unspecified) do in these assays?
KCNQ2 pot: 0.18; KCNQ2 inh: inactive

What do the screens show for `CCN(CC(=O)NC(=O)NC1CCCCC1)Cc1ccccc1`?
KCNQ2 inh: inactive

Results for CCn1c(SCc2c(Cl)cccc2Cl)nc2nc3c(cc2c1=O)CCCC3 ?
KCNQ2 pot: -6.7; KCNQ2 inh: -6.7*

How did CCSc1nnc(NC(=O)C(NC(=O)c2ccc(Cl)cc2)C(C)C)s1 (stereo unspecified) do in these assays?
KCNQ2 pot: 0.58; KCNQ2 inh: inactive

How did CN(Cc1ccc(OC(F)F)cc1)C(=O)c1ccc2c(=O)n3c(nc2c1)CCC3 do in these assays?
KCNQ2 pot: 0.02; KCNQ2 inh: inactive

Results for COc1ccc2c(Cl)c(C(=O)N/N=C/c3cccnc3)sc2c1 ?
KCNQ2 inh: inactive

What do the screens show for `C/C(=N\NC(=O)COc1ccc(C)cc1C(C)C)c1ccc(-n2ccnc2)cc1`?
KCNQ2 pot: 0.06; KCNQ2 inh: inactive

How did O=c1c2ccccc2[nH]c(=S)n1CCc1ccccc1 do in these assays?
KCNQ2 pot: 7.18*; KCNQ2 inh: inactive

Results for CCN(CC)S(=O)(=O)c1cc(NC(=O)COc2ccc(C#N)cc2OC)ccc1C ?
KCNQ2 inh: inactive

What do the screens show for `Cc1ccc(-c2nc(CSCC(=O)N3CCN(c4ccccn4)CC3)c(C)o2)cc1`?
KCNQ2 inh: inactive

Results for CC(C)C1Cc2[nH]c(=O)c(C(=O)O)cc2CO1 (stereo unspecified) ?
KCNQ2 pot: 0.32; KCNQ2 inh: inactive

Results for Cc1ccc(N2C(=O)N(CC(=O)NC(c3ccccc3)c3ccccc3)C(=O)C2C)cc1 (stereo unspecified) ?
KCNQ2 pot: -5.96; KCNQ2 inh: -5.96*

How did CCn1c(-c2cc(-c3ccc(C)cc3)nc3ccccc23)n[nH]c1=S do in these assays?
KCNQ2 inh: inactive

What do the screens show for `Cc1ccc(S(=O)(=O)NCc2ccccc2)cc1C(=O)N1CC(C)CC(C)C1` (stereo unspecified)?
KCNQ2 pot: -6.01; KCNQ2 inh: -6.01*

What do the screens show for `CCCCN1C(=O)C(=O)N(CC(=O)Nc2sc(CC)cc2C(=O)OCC)C1=O`?
KCNQ2 inh: inactive

Results for CC(C)Oc1cc(C(=O)NC2CCCCC2)c2ccccc2n1 ?
KCNQ2 pot: -6.03; KCNQ2 inh: -6.03*

How did CC12CN(C(=S)Nc3ccccc3)CC(C)(CN(C(=S)Nc3ccccc3)C1)C2=O do in these assays?
KCNQ2 inh: inactive

Results for CCOC(=O)C1=NNC(C(=O)c2ccccc2)C1c1ccc(C)cc1 (stereo unspecified) ?
KCNQ2 inh: inactive

What do the screens show for `S=C(N/N=C/c1cccc2ccccc12)Nc1cccc(Cl)c1`?
KCNQ2 inh: inactive

Results for Cc1c(NC(=O)C(C)OC(=O)/C=C/c2ccc(OC(F)F)cc2)c(=O)n(-c2ccccc2)n1C (stereo unspecified) ?
KCNQ2 pot: 0.4; KCNQ2 inh: inactive

How did C/C=C/C(=O)Nc1cccc(C(F)(F)F)c1 do in these assays?
KCNQ2 pot: 2.06; KCNQ2 inh: inactive

What do the screens show for `COc1ccccc1-c1cc2nc(C)c(CCC(=O)NC(C)CCc3ccco3)c(C)n2n1` (stereo unspecified)?
KCNQ2 inh: inactive

What do the screens show for `CC(C)(C)n1nnnc1C(c1cccs1)N(Cc1ccccc1)Cc1cccnc1` (stereo unspecified)?
KCNQ2 inh: inactive

Screening data as filed in PubChem BioAssay.
